DAX1 inh-1 – NR0B1 (DAX1) inhibition. AID 504766. HEK293 Gal4-DAX1 luciferase reporter, luminescence. 340,000 compounds, 0.99% hits. P51843. inhibition, % at 6.75 µM;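 active = inhibition above the mean over all tested compounds plus 3 SD, cut at about 4.2% in these data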;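 also: inhibition shows as a rise in luminescence from relieved DAX1 repression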
Target sequence (P51843 207-470 limits assumed): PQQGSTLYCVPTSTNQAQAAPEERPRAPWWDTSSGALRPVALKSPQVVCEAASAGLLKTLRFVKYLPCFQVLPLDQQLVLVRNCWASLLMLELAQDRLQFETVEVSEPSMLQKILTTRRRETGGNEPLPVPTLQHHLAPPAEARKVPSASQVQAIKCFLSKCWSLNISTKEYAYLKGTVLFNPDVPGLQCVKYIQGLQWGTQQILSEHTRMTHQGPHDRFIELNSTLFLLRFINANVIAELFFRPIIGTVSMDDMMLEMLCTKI
hgDAF-12 ag – agonists of H. glycines DAF-12 nuclear receptor; 370,000 compounds, 1.8% hits; activation, % at 6.8 µM; HEK293 GAL4-hgDAF12 UAS-luciferase reporter, agonist luminescence; normalized to butyrate control;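 active = activation above a cutoff set at the mean of all screened compounds plus 3 SD, cut at about 10% in these data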
hcDAF12 agonist – activates DAF-12 receptor from parasite H. contortus; HEK293 hcDAF-12 lit1-tk-luc reporter, luminescence; 0% DMSO, 100% Δ7-dafachronic acid; activation, % at 6.8 µM; 370,000 compounds, 1.4% hits; AID 652067;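 active = activation above the mean of all tested compounds plus 3 SD, cut at about 5.5% in these data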
ssDAF12 agonist – activators of S. stercoralis DAF-12 nuclear receptor. AID 652126. HEK293 ssDAF-12/GRIP1 lit1-tk-luc reporter, luminescence; % of 3 µM dafachronic acid response. activation, % at 6.8 µM. 370,000 compounds, 1% hits;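 active = activation above the mean over all tested compounds plus 3 SD, cut at about 0.9% in these data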
DAX1 inh-2 – inhibitors of DAX1 repression of SF-1 activated StAR promoter; inhibition, % at 6.8 µM; 370,000 compounds, 1.1% hits; AID 652010; HEK293T StAR-luciferase reporter, SF-1/DAX-1 repression relief;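 active = inhibition above the mean over all tested compounds plus 3 SD, cut at about 3.6% in these data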;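 also: higher inhibition means more luminescence from relief of DAX-1 repression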
Large screens that a line does not name were inactive. Compounds with a hit are over-represented: about 4.1% of the library has one in this group of screens.

COc1ccc(C(=O)NCCS(=O)(=O)N2CCCC2)cc1	hcDAF12 agonist 6.1
Cn1cncc1C#Cc1c(C=O)n(C)c2ccccc12	none
C=CCn1c(COc2cccc3ccc(C)nc23)nnc1SCC(=O)OC	ssDAF12 agonist 0.9
COC(=O)C1CN(Cc2cn(Cc3ccc(C)cc3)nn2)CCS(=O)(=O)N1Cc1ccccc1 (stereo unspecified)	none (no result: DAX1 inh-1)
C/C(=N\NC(=O)c1c(Cl)cnn1C)c1cccnc1	DAX1 inh-2 4.3
O=C(NCCCc1ccccc1)C1CCN(c2nc(-c3ccc(Br)cc3)cs2)CC1	none (no result: DAX1 inh-1, DAX1 inh-2)
Cc1nc2c3ccccc3n(CC#N)c(=O)n2n1	hcDAF12 agonist 6.1
COC(=O)c1ccc(Cn2ccc3ccc(-c4ccc5ccn(C(=O)c6ccccc6OC)c5c4)cc32)cc1	none (no result: DAX1 inh-1)
C=C(C)Cn1cnc2c(oc3nc4c(cc32)CCCC4)c1=O	DAX1 inh-1 6.6
COc1ccc(/C=C/C(=O)NC(=S)N2CCN(c3ccccc3OC)CC2)cc1	DAX1 inh-1 5.5
O=C(Nc1ccc(NC(=O)C2CC2)nc1)c1ccco1	none
O=c1[nH]ncc(N/N=C\c2cccnc2)c1Cl	DAX1 inh-1 5.2
O=C(N[C@H](C(=O)N1CCC[C@H]1C(=O)NCCc1ccccc1Cl)c1ccccc1)c1ccc(Cl)c(Cl)c1	none (no result: DAX1 inh-1)
O=S1(=O)CC(O)C(Nc2ccccc2)C1 (stereo unspecified)	none
Cc1nc(C2COc3ccccc3O2)sc1C(=O)O (stereo unspecified)	DAX1 inh-1 5.5
COc1ccc(Nc2nc(C)c(-c3ccccc3)s2)cc1	hcDAF12 agonist 6.2
CC(C)CN(C)C(=O)CCc1nnc(Cc2cccc(C(F)(F)F)c2)o1	hgDAF-12 ag 11
CCc1ccc(/C=N/NC(=O)c2ccccn2)cc1	hgDAF-12 ag 10.7
COc1cccc(COc2ccc3ccc(=O)oc3c2)c1	ssDAF12 agonist 1.0
CCS(=O)(=O)N1CCN(C2CCC(C)CC2)CC1 (stereo unspecified)	ssDAF12 agonist 1.1
Cn1c(=O)[nH]c2ncn(C)c2c1=O	hgDAF-12 ag 11
CCc1cccc(NC(=O)Cn2ncn3c(cc4ccccc43)c2=O)c1	hcDAF12 agonist 6.4
COC(=O)c1cc(N=Cc2c(O)c3ccccc3oc2=O)cc(C(=O)OC)c1	DAX1 inh-1 9.2 (no result: hgDAF-12 ag, hcDAF12 agonist, ssDAF12 agonist, DAX1 inh-2)
Cc1cccc(NC(=O)CCc2c(C)nn(-c3ccc(N4CCCCC4)nn3)c2C)c1	DAX1 inh-2 3.8
Cc1ccc(Cc2c(-c3cccc(Cl)c3)nc3ccc(C)cn23)cc1	none (no result: DAX1 inh-1)
COc1cc(C(=O)Nc2c(C(=O)O)[nH]c3ccc(C)cc23)cc(OC)c1OC	hcDAF12 agonist 6.1
CCOC(=O)[C@]12CCC=C1N(Cc1ccccc1)C(=O)[C@H](CC(=O)N1CCSCC1)C2	none (no result: DAX1 inh-1)
COc1ccc(CC2(CO)CCN(Cc3cnn(-c4ccccc4)c3)CC2)cc1	none
Cc1ccc(C)c(Nc2nc(N)c3ccccc3n2)c1	DAX1 inh-1 4.5, hgDAF-12 ag 11.6
O=c1c2ccccc2nnn1COc1ccc(F)cc1Cl	none
COC(CNC(=O)c1ccc2nc3ccccc3c(=O)n2c1)OC	hcDAF12 agonist 5.7
C/C(=N\NC(=O)c1ccc(Cl)cc1)c1cccnc1	none
CCCCc1ccc2nc(NC(=O)c3ccc(Br)o3)sc2c1	hgDAF-12 ag 11 (no result: DAX1 inh-1, DAX1 inh-2)
CC(C)(C)[C@H](NC(=O)c1cc(Cl)cc(Cl)c1)C(=O)N1CCC[C@H]1C(=O)N[C@H](C#N)CC(=O)O	none (no result: DAX1 inh-1, DAX1 inh-2)
O=C(O)c1cc(N/N=C/c2ccc(OCc3ccccc3)cc2)ccc1Cl	none
Cc1cc(NC(=O)C(C)C)n(-c2nc3ccccc3s2)n1	ssDAF12 agonist 0.9
OCCCc1cn(Cc2ccccc2)c2ccccc12	none
O=C(CSc1nnc(-c2ccccn2)n1-c1ccccc1)Nc1ccccc1-c1ccccc1	none (no result: DAX1 inh-1)
O=C(N/N=C/c1cccnc1)c1cc(Br)ccc1O	hgDAF-12 ag 12
COc1ccc(CCn2nc(C)c([N+](=O)[O-])c2C)cc1	DAX1 inh-2 4.2
CCCCOCCCNC(=O)C[C@H]1C[C@@]2(C(=O)OC)C(=C[C@H](COCc3ccccc3)O[C@@H]2C)N(CCc2ccc(OC)c(OC)c2)C1=O	none (no result: DAX1 inh-1)
CCn1c(COc2cccc3cccnc23)nnc1SCC(=O)O	DAX1 inh-1 5.4
Cc1ccc2nc3ccc(N4CCN(C)CC4)nn3c(=O)c2c1	hcDAF12 agonist 5.7, DAX1 inh-2 4.3
O=C(Nc1nnc(C2CC2)s1)c1cccs1	DAX1 inh-2 3.8
Cc1ccc2nc(-c3ccc(C#N)cc3)c(Cc3ccccc3)n2c1	hgDAF-12 ag 11 (no result: DAX1 inh-1)
CC(C)c1ccc(OCC(=O)NC2=NCCS2)cc1	DAX1 inh-2 3.7
CCNC(=O)Nc1nc2ccccc2s1	hgDAF-12 ag 13
COc1ccc(N2CCN(CCCNC(=S)Nc3c(C)cccc3C)CC2)cc1	DAX1 inh-1 5.6
Cc1ccc2nc(-c3ccc(C#N)cc3)c(Cc3cccc(F)c3)n2c1	none (no result: DAX1 inh-1)
COc1cccc(/C=N/n2c(SC)nnc2-c2ccccc2)c1O	DAX1 inh-1 4.6
O=C(OCc1nnc(-c2ccccc2)o1)c1ccccc1	none
O=C(Nc1ncc(Cc2cccc(Cl)c2Cl)s1)C1CCCO1 (stereo unspecified)	none
COc1ccc(C(=O)c2sc(Nc3ccc(NC(C)=O)cc3)nc2C)cc1	none
CCNC(=S)NNC(=O)CC(C)C	DAX1 inh-1 6.7
S=C(Nc1ccc(Cl)cc1)N1CCCCC1	none
CC(C)(N[C@@H](Cc1c[nH]c2ccccc12)C(=O)NCC(c1ccccc1)c1ccccc1)C(=O)NC1CCCCC1	none (no result: DAX1 inh-1, DAX1 inh-2)
Cc1ccc(N=CNc2ccc(C)cc2C)c(C)c1	ssDAF12 agonist 1.8 (no result: DAX1 inh-1)
O=C1OCC2=C1C(c1ccc(F)cc1)c1cc3c(cc1N2)OCO3 (stereo unspecified)	DAX1 inh-2 4.2
Cc1ccc(Oc2ccc(NC(=O)c3ccco3)cc2)cc1	none
CN1C(=O)C[C@@](C#N)(C(=O)N2CCOCC2)[C@H]1c1ccccc1	none (no result: DAX1 inh-1)

High-throughput results from PubChem BioAssay.
